# Results published in ChEMBL document CHEMBL3433997, “St. Jude Leishmania screening dataset” (2016).
# Target: Glucose transporter (Leishmania mexicana) (UniProt O61059)
# Experiment: ST_JUDE_LEISH: Cytotoxicity at 2uM final concentration against transgenic Leishmania Mexicana promastigotes LmGT2 that are glucose transport deficient and complemented with the L. Mexicana glucose transporter 2. Activity is measured by DNA content using SYBR green in vitro
# Assay type: functional
row,SMILES,inhibition [%]
1,COc1cc(CNc2ncc(-c3ccsc3)c(-c3nccs3)n2)cc(OC)c1,-0.78
2,CN1CCN(c2ccc(-c3cccc(NC(=O)c4cccc([N+](=O)[O-])c4)c3)nn2)CC1,1.84
3,COC(=O)c1cccc(NC(=O)NC2CCN(c3ccnc(Nc4ccc(F)cc4)n3)C2)c1 (stereo unspecified),-0.55
4,Cc1cc(NCCC(=O)NCCOc2ccccc2)nc(NCCc2ccccc2)n1,0.66
5,COc1ccc2nc3cc(Cl)ccc3c(NCCCO)c2c1,2.01
6,N#Cc1cccc(-c2cccc(C(=O)NC3CCC(CCN4CCc5ccc(C#N)cc5CC4)CC3)c2)c1 (stereo unspecified),11.2
7,COc1cccc2c(N/N=C/c3ccccc3[N+](=O)[O-])ccnc12,3.87
8,O=C(NC1CCN(CCCc2ccccc2)CC1)c1ccc(-c2cccc(C(F)(F)F)c2)s1,3.77
9,COc1cc2c(cc1OCCN1CCC(N3CCCC3)CC1)N(C(=O)/C=C/c1ccccc1Cl)CC2,2.99
10,COc1ccc2nc(C)cc(NC3Cc4ccccc4C3)c2c1,0.76
11,CN1CCN(Cc2ccc(-c3ccc4c(Nc5cc(O)c(Cl)cc5F)ccnc4c3)o2)CC1,4.5
12,COc1ccc2nc3cc(Cl)ccc3c(NCCCCN3CCNCC3)c2c1,3.51
13,CCc1ccc(CN(Cc2ccc(C)cc2)Cc2ccc(NC(C)=O)cc2)cc1,2.91
14,N#Cc1cccc(Nc2ncc3c(-c4cccc(NC(=O)Cc5cccc(Cl)c5)c4)c[nH]c3n2)c1,0.18
15,O=C(/C=C/c1ccc(Cl)c(Cl)c1)NCCCCCCN1CCCN(C(=O)Nc2cc(F)cc(F)c2)CC1,-1.02
16,COc1ccc(Cn2c(Nc3cccc(C(F)(F)F)c3)nc3cc(C(=O)NCCN4CCCC4)ccc32)cc1Cl,0.72
